The record followed here is PMC5700166.

Changes are numbered by the printed parent chain.

Experiment in all cases: protein-binding microarray (PBM); PBM: ~300 nM protein, 6 mM HEPES pH 7.8, 80 mM KCl, 0.5 mM EDTA, 0.5 mM EGTA, 6% glycerol, 35 ng/ul poly-dIdC, 1% milk, 1 h, room temperature; Ap Aiptasia and Nv Nematostella (sea anemones) / Co Capsaspora / Aq Amphimedon (sponge) / Dm Drosophila / Hu human; RHD is the Rel homology domain; high values mean tight binding
Common to all, as to conditions: dsDNA, one strand shown

Assay [1] addresses T1, GST-Ap-NF-kB RHD (Exaiptasia pallida (Aiptasia), UniProt A0A913YAJ5 2-422).
T1 sequence: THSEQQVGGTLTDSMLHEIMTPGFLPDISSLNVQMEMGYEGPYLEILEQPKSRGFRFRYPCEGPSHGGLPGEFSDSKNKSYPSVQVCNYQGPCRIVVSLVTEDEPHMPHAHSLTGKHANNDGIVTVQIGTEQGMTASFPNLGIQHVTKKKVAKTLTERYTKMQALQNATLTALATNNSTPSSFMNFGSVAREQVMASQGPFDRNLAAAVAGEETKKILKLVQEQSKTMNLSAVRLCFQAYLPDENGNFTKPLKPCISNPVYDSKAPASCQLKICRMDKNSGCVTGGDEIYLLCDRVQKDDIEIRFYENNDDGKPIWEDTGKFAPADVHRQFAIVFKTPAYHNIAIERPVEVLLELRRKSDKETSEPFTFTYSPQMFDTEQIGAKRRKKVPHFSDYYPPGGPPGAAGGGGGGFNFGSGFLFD

The target of assay [2] is T2, GST-Nv-NF-kB (Cys allele) (Nematostella vectensis, UniProt E5G601 2-411).
T2 sequence: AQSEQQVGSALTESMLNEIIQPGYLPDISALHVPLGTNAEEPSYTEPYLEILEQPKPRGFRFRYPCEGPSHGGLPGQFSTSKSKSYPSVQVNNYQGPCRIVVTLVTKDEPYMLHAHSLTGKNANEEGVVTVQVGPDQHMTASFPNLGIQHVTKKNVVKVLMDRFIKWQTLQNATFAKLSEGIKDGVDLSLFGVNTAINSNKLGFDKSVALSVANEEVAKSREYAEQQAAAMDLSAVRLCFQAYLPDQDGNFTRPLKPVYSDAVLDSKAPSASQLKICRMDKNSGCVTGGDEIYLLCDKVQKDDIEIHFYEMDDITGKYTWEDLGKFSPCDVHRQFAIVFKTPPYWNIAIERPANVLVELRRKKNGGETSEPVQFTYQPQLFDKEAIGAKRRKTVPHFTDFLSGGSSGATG

Assay [3] deals with T3, GST-Nv-NF-kB (Ser allele) (Nematostella vectensis, UniProt A7UNT2 2-411).
T3 sequence: T2 sequence with Q21R, C66S, S207N, E215Q, V217A, E225K, A268E, D399E

Assay [4] addresses T4, GST-Co-NF-kB (Capsaspora owczarzaki, UniProt F1ARL5 200-546).
T4 sequence: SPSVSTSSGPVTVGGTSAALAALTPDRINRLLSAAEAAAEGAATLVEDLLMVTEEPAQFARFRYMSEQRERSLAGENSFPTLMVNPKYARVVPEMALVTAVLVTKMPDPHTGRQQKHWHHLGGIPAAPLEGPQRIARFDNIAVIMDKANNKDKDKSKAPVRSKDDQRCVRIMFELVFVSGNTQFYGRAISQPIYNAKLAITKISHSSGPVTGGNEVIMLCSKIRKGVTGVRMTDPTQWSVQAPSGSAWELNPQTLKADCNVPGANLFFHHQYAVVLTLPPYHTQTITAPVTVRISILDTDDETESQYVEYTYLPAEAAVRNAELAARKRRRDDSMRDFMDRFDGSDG

Assay [5] concerns the target T5, GST-Dm-Relish (Drosophila melanogaster, UniProt Q94527 99-473).
T5 sequence: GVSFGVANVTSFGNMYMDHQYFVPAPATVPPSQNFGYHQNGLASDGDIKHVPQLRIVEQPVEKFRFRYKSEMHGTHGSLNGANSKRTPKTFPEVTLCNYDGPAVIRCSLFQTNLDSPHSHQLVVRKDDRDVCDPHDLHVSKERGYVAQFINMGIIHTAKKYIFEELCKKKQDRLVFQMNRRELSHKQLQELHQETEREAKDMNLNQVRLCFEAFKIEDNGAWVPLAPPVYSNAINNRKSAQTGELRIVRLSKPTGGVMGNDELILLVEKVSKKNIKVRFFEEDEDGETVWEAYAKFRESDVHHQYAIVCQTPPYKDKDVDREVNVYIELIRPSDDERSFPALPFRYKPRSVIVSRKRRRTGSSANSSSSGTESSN

Assay [6] deals with T6, GST-Aq-NF-kB (Amphimedon queenslandica, UniProt A9Y5G7 2-389).
T6 sequence: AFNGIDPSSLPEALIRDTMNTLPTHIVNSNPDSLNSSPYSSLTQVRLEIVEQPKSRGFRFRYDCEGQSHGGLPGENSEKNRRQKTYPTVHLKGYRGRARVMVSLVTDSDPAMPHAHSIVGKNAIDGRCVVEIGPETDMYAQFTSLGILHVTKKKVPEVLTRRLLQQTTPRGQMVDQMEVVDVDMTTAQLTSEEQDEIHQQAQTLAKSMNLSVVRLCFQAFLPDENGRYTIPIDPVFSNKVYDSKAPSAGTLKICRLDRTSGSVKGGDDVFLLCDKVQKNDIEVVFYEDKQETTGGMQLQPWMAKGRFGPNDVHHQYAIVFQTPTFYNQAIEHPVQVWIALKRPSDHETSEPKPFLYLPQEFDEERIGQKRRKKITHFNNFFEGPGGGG

Assay [7] deals with GST-Hu-p50 (Homo sapiens, UniProt P19838 7-356).
Chain of GST-Hu-p50 (P19838 7-356): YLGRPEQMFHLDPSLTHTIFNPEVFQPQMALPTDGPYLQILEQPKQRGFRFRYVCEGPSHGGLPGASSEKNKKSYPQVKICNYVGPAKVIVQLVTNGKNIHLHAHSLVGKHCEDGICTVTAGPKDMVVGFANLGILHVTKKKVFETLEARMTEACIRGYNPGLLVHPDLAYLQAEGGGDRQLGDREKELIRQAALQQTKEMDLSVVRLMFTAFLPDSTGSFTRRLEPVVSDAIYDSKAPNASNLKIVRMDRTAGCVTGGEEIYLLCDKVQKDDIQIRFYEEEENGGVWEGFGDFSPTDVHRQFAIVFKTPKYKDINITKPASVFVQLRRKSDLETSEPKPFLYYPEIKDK

Consider “CCGATTAACATCACAAATTACCCTGATGTTAATCGGGTCTTGATTCGCTTGACGCTGCTG”, for which the binding signal in assay [1] was 3.66 z-score; in assay [2], 5.32 z-score; in assay [3] it was 5.44 z-score; in assay [4], 3.35 z-score; in assay [5], 3.01 z-score; in assay [6] it was 4.95 z-score. The same sequence came in with a binding signal in assay [7] of 4.07 z-score.
With “CCGATTAACATCAAAATTCCCCTTGATGTTAATCGGGTCTTGATTCGCTTGACGCTGCTG”, the binding signal in assay [1] amounted to 10.1 z-score; in assay [2], 12.5 z-score; in assay [3], 14.2 z-score; in assay [4] it was 7.63 z-score; in assay [5], 9.78 z-score; in assay [6], 9.63 z-score. Moreover, in assay [7], the binding signal came out at 8.23 z-score.
In the case of “CCGATTAACATCAAATTTCCCACTGATGTTAATCGGGTCTTGATTCGCTTGACGCTGCTG”, the binding signal in assay [1] was determined as 2.73 z-score; in assay [2] it was 4.26 z-score; in assay [3] it was 4.5 z-score; in assay [4] it was 4.39 z-score; in assay [5], 3.33 z-score; in assay [6] it was 4.27 z-score. Also, the binding signal in assay [7] stood at 4.02 z-score.
As for “CCGATTAACATCAAAAGTCCCCCTGATGTTAATCGGGTCTTGATTCGCTTGACGCTGCTG”, the binding signal in assay [1] is 8.58 z-score; in assay [2], 8.14 z-score; in assay [3], 8.36 z-score; in assay [4], 7.93 z-score; in assay [5] it was 9.15 z-score; in assay [6] it was 7.54 z-score. The binding signal in assay [7] was 6.72 z-score.
Turning to “CCGATTAACATCACAATCCCCCCTGATGTTAATCGGGTCTTGATTCGCTTGACGCTGCTG”, the binding signal was 8.13 z-score in assay [1]; 5.61 z-score in assay [2]; 6.37 z-score in assay [3]; 5.89 z-score in assay [4]; 5.35 z-score in assay [5]; 5.25 z-score in assay [6]. The sequence further displayed a binding signal in assay [7] of 6.19 z-score.
With “CCGATTAACATCAATTATTCCCCTGATGTTAATCGGGTCTTGATTCGCTTGACGCTGCTG”, the binding signal stood at 6.67 z-score in assay [1]; 9.08 z-score in assay [2]; 9.75 z-score in assay [3]; 9.22 z-score in assay [4]; 5.24 z-score in assay [5]; 5.63 z-score in assay [6]. Besides, the binding signal in assay [7] came to 6.11 z-score.
Take “CCGATTAACATCAGGGGATATTATGATGTTAATCGGGTCTTGATTCGCTTGACGCTGCTG”: the binding signal in assay [1] came out at 7.99 z-score; in assay [2] it was 7.96 z-score; in assay [3], 9.17 z-score; in assay [4] it was 4.65 z-score; in assay [5], 6.28 z-score; in assay [6], 6.34 z-score. The binding signal in assay [7] stood at 6.06 z-score.
For “CCGATTAACATCAAATTTCCCAGTGATGTTAATCGGGTCTTGATTCGCTTGACGCTGCTG”, the binding signal turned out to be 2.47 z-score in assay [1]; 3.48 z-score in assay [2]; 3.63 z-score in assay [3]; 4.39 z-score in assay [4]; 2.71 z-score in assay [5]; 3.48 z-score in assay [6]. The sequence also had a binding signal in assay [7] of 3.07 z-score.
Turning to “CCGATTAACATCAAATTTCCCGGTGATGTTAATCGGGTCTTGATTCGCTTGACGCTGCTG”, the binding signal in assay [1] came out at 4.14 z-score; in assay [2], 4.99 z-score; in assay [3] it was 4.8 z-score; in assay [4], 6.34 z-score; in assay [5], 3.56 z-score; in assay [6] it was 4.88 z-score. Further, in assay [7], the binding signal was found to be 4.39 z-score.
Turning to “CCGATTAACATCACAAATCCCCCTGATGTTAATCGGGTCTTGATTCGCTTGACGCTGCTG”, the binding signal in assay [1] amounted to 8.39 z-score; in assay [2] it was 8.44 z-score; in assay [3], 9.23 z-score; in assay [4] it was 6.1 z-score; in assay [5] it was 7.73 z-score; in assay [6], 6.8 z-score. Further, the binding signal in assay [7] worked out at 7.16 z-score.
Turning to “CCGATTAACATCACGGGGATCCCTGATGTTAATCGGGTCTTGATTCGCTTGACGCTGCTG”, the binding signal in assay [1] came to 8.72 z-score; in assay [2], 5.48 z-score; in assay [3], 5.51 z-score; in assay [4], 4.27 z-score; in assay [5], 9.65 z-score; in assay [6], 5.88 z-score. The binding signal in assay [7] was 4.51 z-score.
Consider “CCGATTAACATCAGAAATCCCCATGATGTTAATCGGGTCTTGATTCGCTTGACGCTGCTG”, for which the binding signal in assay [1] amounted to 8.63 z-score; in assay [2], 9.17 z-score; in assay [3] it was 9.84 z-score; in assay [4] it was 4.52 z-score; in assay [5], 8.03 z-score; in assay [6] it was 6.3 z-score. This sequence showed a binding signal in assay [7] of 6.99 z-score.
